# Test results as given in PubChem BioAssay (NCI).
# The panel holds about 83,000 compounds, 20% with a hit somewhere; the sample as a whole holds those more often.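 Assay: single dose, 48 h. Readout: percent growth (0 = no net growth; negative = cell death). Active: <10.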 A number with no mark means an inactive call. Calls of active or inactive are those of the source.
# Experiments:
# Assay in all cases: NCI-60 one-dose screen, 48 h (100 = growth as untreated, 0 = no growth, -100 = all killed)
# [1] = system: NCI-H23 lung
# [2] = system: NCI-H226 lung
# [3] = system: NCI-H322M lung
# [4] = system: HOP-62 NSCLC
# [5] = system: NCI-H460 lung
# [6] = system: HOP-92 NSCLC; settings: 10 µM unless noted
# [7] = system: NCI-H522 lung; settings: 10 µM unless noted
# [8] = system: A549/ATCC NSCLC
# [9] = system: 786-0 renal
# [10] = system: COLO 205 colon
# [11] = system: DU-145 prostate
# [12] = system: K-562 leukemia
# [13] = system: MALME-3M melanoma
# [14] = system: MDA-MB-231 breast
# [15] = system: RXF 393 renal
# [16] = system: SF-268 CNS
# [17] = system: SF-295 CNS
# [18] = system: SF-539 CNS
# [19] = system: UACC-257 melanoma; settings: 10 µM unless noted
# [20] = system: M14 melanoma
smiles,measurement,setting,value
Cc1ccc2nc(-[n+]3cc4ccccc4cc3C)ccc2c1,growth,[1]; 10 µM unless noted,19.1%
same,growth,[2]; 10 µM unless noted,53.7%
same,growth,[3]; 10 µM unless noted,85.2%
same,growth,[4]; 10 µM unless noted,37.1%
same,growth,[5]; 10 µM unless noted,29.5%
same,growth,[6],5.49% (active)
same,growth,[7],26.2%
same,growth,[8]; 10 µM unless noted,43.1%
same,growth,[9]; 10 µM unless noted,81.2%
same,growth,[10]; 10 µM unless noted,-11.8% (active)
same,growth,[11]; 10 µM unless noted,53.6%
same,growth,[12]; 10 µM unless noted,39.1%
same,growth,[13]; 10 µM unless noted,44.2%
same,growth,[14]; 10 µM unless noted,54.8%
same,growth,[15]; 10 µM unless noted,91.2%
same,growth,[16]; 10 µM unless noted,39.5%
same,growth,[17]; 10 µM unless noted,33.3%
same,growth,[18]; 10 µM unless noted,43.8%
same,growth,[19],11.4%
same,growth,[20]; 10 µM unless noted,43.1%
COc1ccc(-c2cscc2N)cc1,growth,[1]; 10 µM,79.4%
same,growth,[1]; 100 µM,74.2%
same,growth,[2]; 10 µM,106%
same,growth,[2]; 100 µM,86.6%
same,growth,[3]; 10 µM,95.6%
same,growth,[3]; 100 µM,73.9%
same,growth,[4]; 10 µM,55.8%
same,growth,[4]; 100 µM,57.6%
same,growth,[5]; 10 µM,83.5%
same,growth,[5]; 100 µM,33.8%
same,growth,[6],68.7% [100 µM]
same,growth,[7],34.8% [100 µM]
same,growth,[8]; 10 µM,76.7%
same,growth,[8]; 100 µM,46.1%
same,growth,[9]; 10 µM,98.6%
same,growth,[9]; 100 µM,37.1%
same,growth,[10]; 10 µM,78%
same,growth,[10]; 100 µM,-68.1% (active)
same,growth,[11]; 10 µM,83.3%
same,growth,[11]; 100 µM,69.8%
same,growth,[12]; 10 µM,54.4%
same,growth,[12]; 100 µM,22.9%
same,growth,[13]; 10 µM,138%
same,growth,[13]; 100 µM,66.9%
same,growth,[14]; 10 µM,55.3%
same,growth,[14]; 100 µM,50.8%
same,growth,[15]; 10 µM,106%
same,growth,[15]; 100 µM,89.5%
same,growth,[16]; 10 µM,91%
same,growth,[16]; 100 µM,41.3%
same,growth,[17]; 10 µM,54.1%
same,growth,[17]; 100 µM,40.9%
same,growth,[18]; 10 µM,78.7%
same,growth,[18]; 100 µM,44.3%
same,growth,[19],41.2% [100 µM]
same,growth,[20]; 10 µM,76.1%
same,growth,[20]; 100 µM,43.4%
CCC(=O)Sc1ccccc1C(=O)Nc1ccc(Cl)cc1,growth,[1]; 10 µM unless noted,46.1%
same,growth,[2]; 10 µM unless noted,52.7%
same,growth,[3]; 10 µM unless noted,55.4%
same,growth,[4]; 10 µM unless noted,76.5%
same,growth,[5]; 10 µM unless noted,34.5%
same,growth,[6],16.3%
same,growth,[7],67.3%
same,growth,[8]; 10 µM unless noted,76.5%
same,growth,[9]; 10 µM unless noted,57%
same,growth,[10]; 10 µM unless noted,84.7%
same,growth,[11]; 10 µM unless noted,74.3%
same,growth,[12]; 10 µM unless noted,19.4%
same,growth,[13]; 10 µM unless noted,6.61% (active)
same,growth,[14]; 10 µM unless noted,67.2%
same,growth,[15]; 10 µM unless noted,88.2%
same,growth,[16]; 10 µM unless noted,56.4%
same,growth,[17]; 10 µM unless noted,35.5%
same,growth,[18]; 10 µM unless noted,49.7%
same,growth,[19],94.7%
same,growth,[20]; 10 µM unless noted,42.4%
C1=C(c2ccccc2)C(c2ccc(OCCN3CCCCC3)cc2)Oc2ccccc21 (configuration not stated),growth,[1]; 10 µM unless noted,58.4%
same,growth,[2]; 10 µM unless noted,74.4%
same,growth,[3]; 10 µM unless noted,77.4%
same,growth,[4]; 10 µM unless noted,60.5%
same,growth,[5]; 10 µM unless noted,-20.2% (active)
same,growth,[6],59.3%
same,growth,[7],24.7%
same,growth,[8]; 10 µM unless noted,59.2%
same,growth,[9]; 10 µM unless noted,55.6%
same,growth,[10]; 10 µM unless noted,-55.1% (active)
same,growth,[11]; 10 µM unless noted,77.1%
same,growth,[12]; 10 µM unless noted,10.8%
same,growth,[13]; 10 µM unless noted,2.37% (active)
same,growth,[14]; 10 µM unless noted,48.4%
same,growth,[15]; 10 µM unless noted,20.4%
same,growth,[16]; 10 µM unless noted,62.2%
same,growth,[17]; 10 µM unless noted,52.7%
same,growth,[18]; 10 µM unless noted,71.8%
same,growth,[19],-40.6% (active)
same,growth,[20]; 10 µM unless noted,-58% (active)
O=C(Nc1ccc(F)cc1)ON=C1CCCCC1,growth,[1]; 10 µM unless noted,110% [100 µM]
same,growth,[2]; 10 µM unless noted,96.9% [100 µM]
same,growth,[3]; 10 µM unless noted,101% [100 µM]
same,growth,[4]; 10 µM unless noted,112% [100 µM]
same,growth,[5]; 10 µM unless noted,104% [100 µM]
same,growth,[6],108% [100 µM]
same,growth,[7],93.3% [100 µM]
same,growth,[8]; 10 µM unless noted,94.1% [100 µM]
same,growth,[9]; 10 µM unless noted,87.6% [100 µM]
same,growth,[10]; 10 µM unless noted,125% [100 µM]
same,growth,[11]; 10 µM unless noted,106% [100 µM]
same,growth,[12]; 10 µM unless noted,79.6% [100 µM]
same,growth,[13]; 10 µM unless noted,108% [100 µM]
same,growth,[14]; 10 µM unless noted,101% [100 µM]
same,growth,[15]; 10 µM unless noted,102% [100 µM]
same,growth,[16]; 10 µM unless noted,96.3% [100 µM]
same,growth,[17]; 10 µM unless noted,100% [100 µM]
same,growth,[18]; 10 µM unless noted,93.5% [100 µM]
same,growth,[19],98.8% [100 µM]
same,growth,[20]; 10 µM unless noted,111% [100 µM]
CCC(CC)COC(=O)c1ccc(O)c(O)c1,growth,[1]; 10 µM unless noted,81%
same,growth,[2]; 10 µM unless noted,63.9%
same,growth,[3]; 10 µM unless noted,85.3%
same,growth,[4]; 10 µM unless noted,50.3%
same,growth,[5]; 10 µM unless noted,73.8%
same,growth,[6],31.1%
same,growth,[7],-5.6% (active)
same,growth,[8]; 10 µM unless noted,52%
same,growth,[9]; 10 µM unless noted,78.5%
same,growth,[10]; 10 µM unless noted,95.7%
same,growth,[11]; 10 µM unless noted,73.4%
same,growth,[12]; 10 µM unless noted,102%
same,growth,[13]; 10 µM unless noted,54.8%
same,growth,[14]; 10 µM unless noted,48.9%
same,growth,[15]; 10 µM unless noted,65.7%
same,growth,[16]; 10 µM unless noted,57.8%
same,growth,[17]; 10 µM unless noted,90.1%
same,growth,[18]; 10 µM unless noted,34%
same,growth,[19],86.4%
same,growth,[20]; 10 µM unless noted,86.1%
